Laboratory results reported in PubChem BioAssay (NCATS).
Results filed as inconclusive are left out. Active and inactive are the calls of the source. Unless noted, calls follow the shape of the full dose curve.

Assays:
[1] = qHTS for Inhibitors of the Functional Ribonucleoprotein Complex (vRNP) of Lassa (LASV) Arenavirus: Viability assay - alamar blue signal for LASV Primary Screen (AID 1347083; calls by dose curve; tested in HEK293 reporter line; also: nearly all actives have a fitted effect of over 80% in size; also: potency is read from the fitted curve at half-maximal effect)
[2] = qHTS for Inhibitors of the Functional Ribonucleoprotein Complex (vRNP) of Lymphocytic Choriomeningitis Arenaviruses (LCMV): Viability assay - alamar blue signal for LCMV Primary Screen (AID 1347085; calls by dose curve; tested in HEK293 reporter line; also: nearly all actives have a fitted effect of over 80% in size; also: potency is read from the fitted curve at half-maximal effect)
[3] = target: Nucleoprotein (Lymphocytic choriomeningitis virus (strain Armstrong)) (UniProt P09992); experiment: qHTS for Inhibitors of the Functional Ribonucleoprotein Complex (vRNP) of Lymphocytic Choriomeningitis Arenaviruses (LCMV): LCMV Primary Screen - GLuc reporter signal (AID 1347086); also: nearly all actives have a fitted effect of over 70% in size; also: potency is read from the fitted curve at half-maximal effect
Sequence of Nucleoprotein (Lymphocytic choriomeningitis virus (strain Armstrong)) (P09992 whole entry, looked up): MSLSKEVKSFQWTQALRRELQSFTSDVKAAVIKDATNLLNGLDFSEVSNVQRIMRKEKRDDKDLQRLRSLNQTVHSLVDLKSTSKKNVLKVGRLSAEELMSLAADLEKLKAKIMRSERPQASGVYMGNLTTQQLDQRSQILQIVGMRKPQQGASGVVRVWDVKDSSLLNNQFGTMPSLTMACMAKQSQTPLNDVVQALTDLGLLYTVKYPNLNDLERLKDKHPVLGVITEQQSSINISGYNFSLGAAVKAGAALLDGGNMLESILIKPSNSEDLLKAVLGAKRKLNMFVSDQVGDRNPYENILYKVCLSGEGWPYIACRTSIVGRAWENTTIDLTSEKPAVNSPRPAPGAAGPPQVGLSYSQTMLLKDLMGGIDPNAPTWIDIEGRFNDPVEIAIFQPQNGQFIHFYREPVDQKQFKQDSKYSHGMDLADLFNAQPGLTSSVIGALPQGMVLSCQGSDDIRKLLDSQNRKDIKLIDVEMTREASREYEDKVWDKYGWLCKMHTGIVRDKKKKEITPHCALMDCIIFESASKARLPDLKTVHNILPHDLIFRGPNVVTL

[4] = qHTS of pediatric cancer cell lines to identify multiple opportunities for drug repurposing: Primary screen for TC32 cells (AID 1347089; active = well fitted curve in the direction sought with a large enough effect; an effect the other way counts as inactive or inconclusive; also: nearly all actives have a fitted effect of over 60% in size)
Outline: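 Luminescent ATP read-out (CellTiter-Glo) of metabolically active TC32 cells after 48 h exposure. Concentration-response curves came from 11-point (MIPE, 0.78 nM–46 µM) or 8-point (NPC, 0.59 nM–46 µM) primary titrations; follow-up used 11 points.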

[5] = qHTS of pediatric cancer cell lines to identify multiple opportunities for drug repurposing: Primary screen for DAOY cells (AID 1347090; active = well fitted curve in the direction sought with a large enough effect; an effect the other way counts as inactive or inconclusive; also: series mostly up to about 46 µM; nearly all actives have a fitted effect of over 55% in size)
Outline: (§1)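 Eight- or eleven-point concentration series, 48 h treatment at 37 degrees C in growth media; readout CellTiter-Glo luminescence. Potency and efficacy were taken from the concentration-response curves.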

[6] = qHTS of pediatric cancer cell lines to identify multiple opportunities for drug repurposing: Primary screen for SJ-GBM2 cells (AID 1347091; active = well fitted curve in the direction sought with a large enough effect; an effect the other way counts as inactive or inconclusive; also: potency is read from the fitted curve at half-maximal effect)
Outline: as §1

[7] = qHTS of pediatric cancer cell lines to identify multiple opportunities for drug repurposing: Primary screen for A673 cells (AID 1347092; active = well fitted curve in the direction sought with a large enough effect; an effect the other way counts as inactive or inconclusive; also: nearly all actives have a fitted effect of over 45% in size; also: potency is read from the fitted curve at half-maximal effect)
Outline: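 Cell viability of A673 measured by CellTiter-Glo ATP luminescence after 48 hours compound exposure. Dilution series spanned 0.78 nM to 46 µM (MIPE, 11-point) or 0.59 nM to 46 µM (NPC, 8-point); bortezomib 2.3 uM positive control.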

[8] = qHTS of pediatric cancer cell lines to identify multiple opportunities for drug repurposing: Primary screen for SK-N-MC cells (AID 1347093; active = well fitted curve in the direction sought with a large enough effect; an effect the other way counts as inactive or inconclusive; also: potency is read from the fitted curve at half-maximal effect)
Outline: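 Metabolically active cells were quantified by ATP-dependent luminescence (CellTiter-Glo, 15 min at room temperature) following 48 h treatment. Cells had been plated at 500-1,000 per well and settled for 5 h beforehand.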

[9] = qHTS of pediatric cancer cell lines to identify multiple opportunities for drug repurposing: Primary screen for BT-37 cells (AID 1347094; active = well fitted curve in the direction sought with a large enough effect; an effect the other way counts as inactive or inconclusive; also: series mostly up to about 57 µM)
Outline: (§2)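 Cells plated at 500-1,000/well in growth medium, compounds added after 5 h. MIPE tested at 11 points (from 0.78 nM), NPC at 8 points (from 0.59 nM). CellTiter-Glo luminescence after 48 h; concentration-response curves from primary screen.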

[10] = qHTS of pediatric cancer cell lines to identify multiple opportunities for drug repurposing: Primary screen for NB-EBc1 cells (AID 1347095; active = well fitted curve in the direction sought with a large enough effect; an effect the other way counts as inactive or inconclusive)
Outline: as §2

Measured: Potency

OCc1c[nH]c2ccccc12
inactive: [1] | [2] | [3]

Cc1cccc(-c2nn(C(=S)Nc3ccccc3)cc2-c2ccnc3ccccc23)n1
inactive: [1] | [2] | [3]

COc1ccc2c(c1)c1c3n2CCN(C)C3=NCC1
inactive: [1] | [2] | [3]

O=C(O)CNC(=O)CNC(=O)CNC(=O)CSC(=O)c1ccccc1
inactive: [1] | [2] | [3]

Cc1cc(Nc2nc(N[C@@H](C)c3ncc(F)cn3)ncc2Cl)n[nH]1
inactive: [1] | [2] | [3]

COc1cccc(OC)c1-c1cc(C(=O)NC2(C(=O)O)C3CC4CC(C3)CC2C4)nn1-c1ccnc2cc(Cl)ccc12 (stereo not drawn)
inactive: [1] | [2] | [3]

COc1c(C)cnc(Cn2cnc3c(Cl)nc(N)nc32)c1C
active: [1] 611 nM | [2] 685 nM | [3] 344 nM

NC(=O)c1ccc(-c2nc(-c3ccc4c(c3)OCO4)c(-c3ccccn3)[nH]2)cc1
inactive: [1] | [2] | [3]

C1=CC2C3C=CC(C3)C2C1 (stereo not drawn)
inactive: [1] | [2] | [3]

COc1cc2ncn(-c3cc(OCc4ccccc4C(F)(F)F)c(C(N)=O)s3)c2cc1OC
active: [1] 1720 nM | [2] 1720 nM | [3] 1720 nM

CC1=C(/C=C/C(C)=C/C=C/C(C)=C/C(=O)O)C(C)(C)CCC1
inactive: [1] | [2] | [3]

Nc1ccc(S(=O)(=O)Nc2ccccc2)cc1
inactive: [1] | [2] | [3]

CC1(C)SCCN(S(=O)(=O)c2ccc(OCC#CCO)cc2)[C@@H]1C(=O)NO
inactive: [1] | [2] | [3]

CCC(C(=O)O)c1ccc(N2Cc3ccccc3C2=O)cc1 (stereo not drawn)
inactive: [1] | [2] | [3]

Cc1nc2cnc3ccc(C#Cc4cccnc4)cc3c2n1-c1ccc(C(C)(C)C#N)cc1
active: [1] 43.2 nM | [2] 109 nM | [3] 109 nM

COc1ccc2c(c1)CC[C@H]1[C@@H]2CC[C@]2(C)[C@@H](NCCCCCCN3C(=O)C=CC3=O)CC[C@H]12
inactive: [1] | [2] | [3]

NC(CP(=O)(O)O)C(=O)O (stereo not drawn)
inactive: [1] | [2] | [3]

CS(=N)(=O)CC[C@H](N)C(=O)O (stereo partly drawn)
inactive: [1] | [2] | [3]

CCC=CC[C@H]1C(=O)CC[C@@H]1CC(=O)OC
inactive: [1] | [2] | [3]

NC(CCP(=O)(O)O)C(=O)O (stereo not drawn)
inactive: [1] | [2] | [3]

Cn1cc(-c2ccc3nnc(C(F)(F)c4ccc5ncccc5c4)n3n2)cn1
inactive: [1] | [2] | [3]

Cc1cccc(C#Cc2ccccc2)n1
inactive: [1] | [2] | [3]

CCN(c1ccccc1)c1cc(NC)[n+](C)c(C)n1
inactive: [1] | [2] | [3]

CC(C)OC(=O)c1cc(C(=O)OC(C)C)cc([N+](=O)[O-])c1
inactive: [1] | [2] | [3]

CN(C)c1ccc(C2Nc3ccc4ccccc4c3C3=C2C(=O)CC(C)(C)C3)cc1Br (stereo not drawn)
inactive: [1] | [2] | [3]

Cn1cncc1[C@@](N)(c1ccc(Cl)cc1)c1ccc2c(c1)c(-c1cccc(Cl)c1)cc(=O)n2C
active: [1] 4320 nM | [2] 2430 nM | [3] 1370 nM

C#CCOC(=O)C1=CCCN(C)C1
inactive: [1] | [2] | [3]

S=C(NCc1ccc2c(c1)OCO2)N1CCN(c2ncnc3c2oc2ccccc23)CC1
inactive: [1] | [2] | [3]

COCCn1c2c([n+](Cc3cnccn3)c1C)C(=O)c1ccccc1C2=O
active: [1] 109 nM | [2] 96.8 nM | [3] 68.5 nM

NCCS
inactive: [1] | [2] | [3]

CCN(CC)CCCCNc1nc2cc(Cl)c(Cl)cc2nc1-c1ccc(-c2cccs2)s1
inactive: [1] | [2] | [3]

CCCCC(CC)COC(=O)c1ccccc1C(=O)O (stereo not drawn)
inactive: [1] | [2] | [3]

CN1Cc2cc(C(=O)N3CCC(C4CCNCC4)CC3)ccc2N[C@@H](CC(=O)O)C1=O
inactive: [1] | [2] | [3]

CCCCCN(CCC12CC3CC(CC(C3)C1)C2)C(=O)NCCCc1ccncc1
inactive: [1] | [2] | [3]

O=C(C=Cc1c(C(=O)O)[nH]c2cc(Cl)cc(Cl)c12)Nc1ccccc1
inactive: [1] | [2] | [3]

CCC(=O)N[C@H]1CC[C@H](C(=O)N(C)c2ccc(-c3nc4ccccc4o3)cc2)C1
active: [1] 3430 nM | [2] 2170 nM | [3] 3430 nM

OCCC#Cc1nc(-c2ccc(F)cc2)c(-c2ccncc2)n1CCCc1ccccc1
inactive: [1] | [2] | [3]

CC1=C(C/C=C(\C)CCC[C@H](C)CCC[C@H](C)CCCC(C)C)C(=O)c2ccccc2C1=O
inactive: [1] | [2] | [3]

[O-][n+]1cccc(/C(Cl)=N/OC[C@@H](O)CN2CCCCC2)c1
inactive: [1] | [2] | [3]

CC(C)(Sc1ccc(CCN(CCCCC2CCCCC2)C(=O)NC2CCCCC2)cc1)C(=O)O
inactive: [1] | [2] | [3]

Fc1cc(Br)ccc1CBr
inactive: [1] | [2] | [3] | [4] | [5] | [6] | [7] | [8] | [9] | [10]

CCCCCCCCCC(CC)c1ccc(S(=O)(=O)O)cc1 (stereo not drawn)
inactive: [1] | [2] | [3] | [4] | [5]

S=C(NC1CCCCC1)N1CCC(c2cnc[nH]2)CC1
inactive: [1] | [2] | [3]

C[C@]12COC(=O)C[C@@H]1CC[C@@H]1[C@H]2CC[C@@]2(C)[C@H]1CC[C@]2(C)O
inactive: [1] | [2] | [3] | [4] | [5] | [6] | [7] | [8] | [9] | [10]

Nc1ccc(Cl)cc1N
inactive: [1] | [2] | [3] | [4] | [5] | [6]

NCCc1c[nH]c2ccccc12
inactive: [1] | [2] | [3]

NC(=O)C1CCCc2c1[nH]c1ccc(Cl)cc21 (stereo not drawn)
inactive: [1] | [2] | [3]

CCN(CC)CCc1nc(-c2ccccc2)no1
inactive: [1] | [2] | [3]

CCN1CCN(c2cc3c(cc2F)c(=O)c(C(=O)O)cn3C2CC2)CC1
inactive: [1] | [2] | [3]

COc1ncnc(NS(=O)(=O)c2ccc(N)cc2)c1OC
inactive: [1] | [2] | [3]

C=CCNC(N)=S
inactive: [1] | [2] | [3]

COc1cc(C(O)CN)ccc1O (stereo not drawn)
inactive: [1] | [2] | [3]

CCC1(CCC(C)C)C(=O)NC(=O)NC1=O
inactive: [1] | [2] | [3] | [4] | [5] | [6] | [7] | [8] | [9] | [10]

CC(C)(C)C(=O)Oc1ccc2c(c1)nc(NC(=O)c1cccc([N+](=O)[O-])c1)n2CCCO
inactive: [1] | [2] | [3]

O=C(O)c1ccccc1O
inactive: [1] | [2] | [3]

CCn1cc(C(=O)O)c(=O)c2cc3c(cc21)OCO3
inactive: [1] | [2] | [3]

OC[C@H](Cc1ccccc1)Nc1nc(Oc2ccc3c(c2)CCC3)nc2c1ncn2Cc1ccc(-c2ccccc2)cc1
inactive: [1] | [2] | [3]

COc1cc(N2CCC(N3CCN(C)CC3)CC2)ccc1Nc1ncc(Cl)c(Nc2ccccc2S(=O)(=O)C(C)C)n1
inactive: [1] | [2] | [3]

O=C(O)CCCOc1ccc(Cl)cc1Cl
inactive: [1] | [2] | [3] | [4] | [5] | [6] | [8] | [9] | [10]
active: [7] 313 nM

COc1ccccc1N1CCN(CC(O)COc2cc(OC)c(OC)c(OC)c2)CC1 (stereo not drawn)
inactive: [1] | [2] | [3]

Nc1nc2c(ncn2CCC(CO)CO)c(=O)[nH]1
inactive: [1] | [2] | [3]

Cc1cc(O)ccc1Cl
inactive: [1] | [2] | [3] | [4] | [5] | [6] | [7] | [8] | [9] | [10]

O=C(Nc1ccccc1-c1ccc(Cl)cc1)c1cccnc1Cl
inactive: [1] | [2] | [3] | [4] | [5] | [6] | [7] | [8]

CCN(CC)CCNC(=O)c1ccc(NC(C)=O)cc1
inactive: [1] | [2] | [3]

CC1(C)CCC(c2ccc(Cl)cc2)=C(CN2CCN(c3ccc(C(=O)NS(=O)(=O)c4ccc(N[C@H](CCN5CCOCC5)CSc5ccccc5)c(S(=O)(=O)C(F)(F)F)c4)cc3)CC2)C1
inactive: [1] | [2] | [3]

O=C(O)CCc1ccc(NCc2cccc(Oc3ccccc3)c2)cc1
inactive: [1] | [2] | [3]

COC(C)(C)CCCC(C)C/C=C/C(C)=C/C(=O)OC(C)C (stereo not drawn)
inactive: [1] | [2] | [3] | [4] | [5] | [6] | [7] | [8] | [9] | [10]

CS(=O)(=O)c1cccc(CNc2nc(Nc3ccc4c(c3)CCC(=O)N4)ncc2C(F)(F)F)c1
active: [1] 38500 nM
inactive: [2] | [3]

CC(=O)OCC1=C(C(=O)O)N2C(=O)[C@@H](N)[C@@H]2SC1
active: [6] 2350 nM | [7] 187 nM | [8] 23500 nM
inactive: [1] | [2] | [3] | [4] | [5]

c1cc2c(cc1[C@H]1OC[C@H]3[C@H]1CO[C@H]3c1ccc3c(c1)OCO3)OCO2
inactive: [1] | [2] | [3] | [4] | [5] | [6] | [7] | [8] | [9] | [10]

C=CC(=O)Nc1cc2c(Nc3ccc(F)c(Cl)c3)ncnc2cc1C#CC(C)(C)N1CCN(C)CC1
inactive: [1] | [2] | [3]

CN1C(=O)C(Cc2c[nH]c3ccccc23)NC1=S (stereo not drawn)
inactive: [1] | [2] | [3]

O=C(Nc1cccc(Cl)c1)Nc1ncc(CCNc2ncnc3ccsc23)s1
inactive: [1] | [2] | [3]

CN(C)NC(=O)CCC(=O)O
inactive: [1] | [2] | [3] | [4] | [5] | [6] | [7] | [8] | [9] | [10]
